# Screening data (PubChem BioAssay)
# In the library only some 2.9% were active in any assay of this set; here they are far more common.
# B2AR arrestin: beta2AR (human) beta-arrestin recruitment activity | Potency, µM (series often up to 46.1 µM), for the others: top-dose activation, hits mostly activators | AID 492947 | 0.02% of 330,000 active | P07550 | beta-arrestin recruitment to beta2AR, cell-based reporter; active = well fitted activation curve with a large enough effect; inconclusive = small, poorly fitted or top-dose-only effect;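 also: potency is read from the fitted curve at half-maximal effect; 0% = DMSO controls and full agonism = EC100 isoproterenol or metaproterenol; nearly all actives have a fitted effect of over 65% in size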
# D3 antag: blocks the human D3 dopamine receptor | 2.5% of 360,000 active | max response, negative = inhibition, % | AID 652054 | D3R cells, DiscoveRx beta-arrestin luminescence, antagonist mode; active compounds read low; in the data active = max response below about -50%; inconclusive = no clear call, values can overlap the other calls; also: % is scaled to controls: 0 for no effect and ±100 for the full control effect
# Target sequence (P35462 whole entry, looked up): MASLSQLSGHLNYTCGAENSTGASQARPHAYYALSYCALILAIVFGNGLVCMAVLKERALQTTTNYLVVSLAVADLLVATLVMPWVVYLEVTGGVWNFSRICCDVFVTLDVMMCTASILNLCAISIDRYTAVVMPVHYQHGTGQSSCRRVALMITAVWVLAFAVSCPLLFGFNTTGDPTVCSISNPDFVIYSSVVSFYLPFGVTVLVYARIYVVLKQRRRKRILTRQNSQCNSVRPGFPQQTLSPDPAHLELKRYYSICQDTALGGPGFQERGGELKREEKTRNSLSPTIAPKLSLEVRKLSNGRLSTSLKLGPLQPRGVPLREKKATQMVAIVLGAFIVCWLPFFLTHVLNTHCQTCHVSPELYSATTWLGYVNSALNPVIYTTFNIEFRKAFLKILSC
#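 Cells plated overnight at 1500 cells/well, then exposed to library compounds with dopamine controls for 90 minutes at 37 degrees C. DiscoveRx reagent added for 30–60 minutes at room temperature; luminescence read, quantitative HTS format.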
# TSHR antag: human thyrotropin receptor antagonism | P16473 | TSHR-expressing cells, TSH-stimulated cAMP HTRF, 2 h; active compounds read low | activity change, negative = inhibition, % at 11.5 µM | 0.2% of 330,000 active | AID 504810;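 active = activity change below a set negative limit, meaning inhibition stronger than a set level, cut at about -70% in these data; inconclusive = activity change between two set negative limits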; also: % is scaled to controls: 0 for no effect and ±100 for the full control effect
#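 Antagonism was scored as loss of TSH-driven cAMP in TSHR cells, stimulated with 4nM TSH (EC80) for 2 hours at 37 deg C and detected by homogeneous HTRF competition immunoassay.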
# D3 ag: agonists of human D3 dopamine receptor | 0.58% of 410,000 active | AID 652048 | max activation, % | P35462 | D3R DiscoveRx beta-arrestin cells, luminescence, 90 min; in the data active = max activation above about 30%; also: 0% is about no effect
#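 Agonist-mode cell screen: cells plated at 1500/well and incubated overnight at 37 °C, then exposed to library compounds for 90 min at 37 °C. Detection reagent was added for 30–60 min at room temperature, and luminescence was read.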
# Active calls of the source: *; ? = inconclusive; . = not tested or not shown.
SMILES,B2AR arrestin,D3 antag,TSHR antag,D3 ag
O=[N+]([O-])c1cccc(/C=N/n2c(-c3cccnc3)n[nH]c2=S)c1,0%,-29,-2,-6
O=C(CCCn1c(=O)c2cccn2c2cccnc21)Nc1ccccc1Br,.,.,.,-14
Cc1ccc(C2Nc3cc(C)c(C)cc3-n3c(-c4ccccc4)c4c(=O)n(C)c(=O)n(C)c4c32)o1 (centres undefined),.,.,.,7
CCOC(=O)c1c(NC(C)=O)sc2c1CCC(C=NCCCN(CC)CC)=C2Sc1ccccc1,.,-66*,.,2
O=C(c1cnsn1)N1CCC(CO)(Cc2cccc(F)c2)CC1,0%,1,4,13
Nc1cc(=O)nc(SCC(=O)Nc2ccc(F)cc2)n1-c1cccc(Cl)c1,.,.,.,2
CC(C)(C)SCCNC(=O)CN1C(=O)c2cccc3cccc1c23,0%,-2,-6,0
COc1ccccc1N(C(C)=O)C1=C(Cl)C(=O)c2ccccc2C1=O,.,-137*,.,-14
C=CCN(CC=C)Cc1cc(=O)oc2ccc3ccccc3c12,.,15,.,1
Cc1onc(-c2ccccc2)c1C(=O)N1CCCN(C(=O)c2c(-c3ccccc3)noc2C)CC1,0%,27,7,-2
COC(=O)C[C@H]1C=C[C@H](NS(=O)(=O)c2cn(C)cn2)[C@@H](CO)O1,.,6,.,0
CCc1cnc2c(c1SCC(=O)c1ccc(OC)cc1)c(=O)n(C)c(=O)n2C,.,.,.,5
Cc1ccc2c(c1)N(C(=O)NCc1ccccc1)CCO2,.,.,.,-11
CC(CC(=O)Nc1cccnc1)c1ccccc1 (centres undefined),-1%,-11,-3,42*
Cn1c(=O)oc2cc(S(=O)(=O)NCCN3CCCCCC3)ccc21,-1%,2,21,0
O=S(=O)(c1ccc2[nH]c3c(c2c1)CCCC3)N1CCN(c2cccc(C(F)(F)F)c2)CC1,.,.,.,3
C/C(=N\Nc1ccc([N+](=O)[O-])cc1)c1ccc(C#N)cc1,-1%,-10,-7,3
Cc1cc(-c2ccc(C)c(S(=O)(=O)N3CCCC(C)C3)c2)on1 (centres undefined),.,.,.,-6
NC(=O)CSc1nnc(NC(=O)C23CC4CC(CC(C4)C2)C3)s1,0%,11,-4,40*
COc1ccc(-c2cc(C)no2)cc1S(=O)(=O)NCCCN1CCN(c2ccccc2)CC1,0%,-58*,3,0
COc1cc(OC)cc(C(=O)Nc2cc3c(cc2N2CCCC2)n(C)c(=O)c(=O)n3C)c1,.,.,.,2
Fc1ccc(C(Nc2ccccc2Cl)c2nnc(-c3ccccc3Cl)o2)cc1 (centres undefined),.,.,.,5
COC(=O)N/N=C\c1cc2c(cc1Br)OCO2,8%,-15,-2,-6
O=C(N/N=C/c1cc([N+](=O)[O-])ccc1O)c1ccc2c(c1)OCCO2,0%,-64*,-19,-14
CCNC1=C(Cl)C(=O)c2ccccc2C1=O,0%,?,-4,3
SMILES,B2AR arrestin,D3 antag,TSHR antag,D3 ag
COc1ccc(C(=O)NCCNC(C)=O)cc1S(=O)(=O)NCc1ccc(Cl)cc1,0%,?,17,1
Cc1ccc(OCC(=O)Nc2ccc3c(c2)nc(CCN2CCN(c4ccccn4)CC2)n3C)cc1,.,-3,.,7
O=C(Nc1nc(-c2cc(F)ccc2F)cs1)C1=NN(c2ccccc2)C(=O)CC1,0%,47,-10,7
COc1ccccc1N1CCN(CCCCN2C(=O)C3CCCN3C2=O)CC1 (centres undefined),.,-87*,.,-18
c1ccc(CN2CCC(Nc3nc(-c4ccccc4)nc4ccccc34)CC2)cc1,0%,-2,-3,-11
O=C(C1CCN(S(=O)(=O)c2cccc3cccnc23)CC1)N1CCc2ccccc21,0%,-53*,47,1
Cc1c(NC(=O)c2ccc(CN3CCc4ccccc4C3)cc2)c(=O)n(-c2ccccc2)n1C,-1%,-79*,1,-1
CCn1c(Cl)c(C=O)s/c1=N\S(=O)(=O)c1ccccc1,-1%,-122*,-98*,-24
COc1ccc(CCNC(=O)Cn2cc(S(=O)(=O)Cc3ccc(F)cc3)c3ccccc32)cc1OC,.,.,.,-5
Cc1ccc(CNC(=O)CSc2nc3c(sc4ccccc43)c(=O)n2CCCOC(C)C)cc1,.,.,.,-34
Cc1ccc(NC(=O)Cn2nnc(C(=O)NCCc3ccccc3)c2N)c(C)c1,1%,7,-107*,2
CC(CN1CCOCC1)OC(=O)c1ccc(Br)cc1 (centres undefined),?,-67*,18,-18
COc1ccc(Cn2c(=O)n(-c3ccc(C)cc3)c(=O)c3c2c2cc(C)ccc2n3C)cc1,.,.,.,37*
CSc1ccc(CN2CCC(C)(Oc3cccc(Cl)c3)C2)cc1 (centres undefined),.,?,.,-12
O=C(Cn1cnc2c(NCc3ccccc3)ncnc21)NCCCc1ccccc1,0%,1,0,-7
O=C(/C(=C\c1ccccc1)c1nc2ccccc2[nH]1)c1ccc(Cl)cc1,0%,-71*,-9,-3
Cc1cc(C)c2c(N)c(C(=O)Nc3cccc(C)c3C)sc2n1,-1%,-7,-9,92*
O=C1N/C(=C/c2ccc(N3CCOCC3)o2)C(=O)N1c1cccc(Cl)c1,0%,-75*,-20,-12
OC(c1ccccc1)c1nc2ccccc2n1Cc1c(F)cccc1Cl (centres undefined),.,.,.,5
COc1cc(NS(=O)(=O)c2cccc3nsnc23)c(C(=O)O)cc1OC,0%,-83*,3,-4
O=C1CC(c2ccccc2)CC2=C1CN(C1CCCCC1)CN2 (centres undefined),0%,-79*,5,-3
COc1ccccc1C(=O)n1nc(-c2cccnc2)nc1NCc1ccccc1,-1%,3,-7,4
Cc1cc(=O)oc2cc(OCC(O)CN3CCN(c4ccccc4)CC3)ccc12 (centres undefined),1%,0,-1,37*
OC(c1cccc(CN2CCCCC2)c1)c1ncc(-c2cccc(C(F)(F)F)c2)[nH]1 (centres undefined),.,1,.,-3
COc1ccc(-c2nc(-c3cccc(C)c3)no2)cc1OC,-1%,22,-22,65*
CC(C)Cn1c(N)c(C(=O)COC(=O)c2cc(C(F)(F)F)nc3ccccc23)c(=O)n(C)c1=O,-1%,95,-3,34*
